Test systems include T-47D breast; BT-549 breast; MDA-MB-435 melanoma; SW-620 colon; MCF7 breast; HCT-116 colon; HCC-2998 colon; KM12 colon.
Assay in all cases: NCI-60 one-dose screen, 48 h (100 = growth as untreated, 0 = no growth, -100 = all killed)
Conditions in all cases: 10 µM unless noted

Compounds without any hit were thinned out: in the full panel of roughly 83,000, 20% have a hit.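 How to read the values: 0–100, growth inhibition (40 = 60% inhibited); 0, no net growth; -100 to 0, cell death (-40 = 40% of starting cells died; -100 = all dead).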 Values without a mark were called inactive. Active and inactive are the calls of the source. Rule for the calls: active = growth percent below 10; inactive = the rest.

Consider `c1ccc2c(c1)Oc1cccnc1-n1nccc1-2`, for which the growth in the test with T-47D breast was 105%; in the test on BT-549 breast, 101%; in the test on MDA-MB-435 melanoma it was 107%; in the test with SW-620 colon it was 102%; with MCF7 breast it was 98.6%; in the test on HCT-116 colon it was 104%. The values for the growth with HCC-2998 colon and in the test with KM12 colon were 110% and 100%, respectively.

On to `C=C1C(=O)O[C@H]2[C@H]1CC/C(COC(=O)OC/C1=C/CC[C@@]3(C)O[C@H]3[C@H]3OC(=O)[C@@H](CN(C)C)[C@@H]3CC1)=C\CC[C@@]1(C)O[C@@H]21`, for which the growth in the test on T-47D breast was -15.2% (active); in the test on BT-549 breast, -1.01% (active); in the test with MDA-MB-435 melanoma, 2.87% (active); in the test with SW-620 colon it was -56.5% (active); in the test on MCF7 breast, -29.7% (active); in the test on HCT-116 colon it was -72.7% (active). Besides, the results for the growth with HCC-2998 colon and in the test with KM12 colon were 79.8% and 37.9%, respectively.

As for `C=C1C(=O)O[C@H]2[C@H]1CC/C(COC(=O)c1cccc3ccccc13)=C\CC[C@@]1(C)O[C@@H]21`, the growth in the test on T-47D breast was -60% (active); with BT-549 breast, -45.1% (active); in the test with MDA-MB-435 melanoma, -54.2% (active); in the test with SW-620 colon, -52.8% (active); in the test on MCF7 breast, -42.9% (active); with HCT-116 colon, -93.8% (active). For the same compound, the growth was 62.7% in the test with HCC-2998 colon and 19.9% in the test on KM12 colon.

Take `CC(C)(C)C(=O)/C=c1/[nH]c(=O)/c(=C/c2ccccc2O)s1`: the growth is 41.3% in the test with T-47D breast; 71.8% in the test with BT-549 breast; -25.9% (active) in the test with MDA-MB-435 melanoma; 34% with SW-620 colon; 28.1% in the test on MCF7 breast; 21.2% in the test on HCT-116 colon. Also, the growth is 77.6% with HCC-2998 colon and 29.9% with KM12 colon.

Turning to `Cc1nc(N)nc(SCc2ccccc2)c1Br`, the growth with T-47D breast is 65.2%; in the test on BT-549 breast, 76.4%; with MDA-MB-435 melanoma, 111%; in the test with SW-620 colon, 104%; in the test on MCF7 breast, 79.8%; in the test with HCT-116 colon, 89%. For the same compound, the figures for the growth with HCC-2998 colon and with KM12 colon were 117% and 98.6%, respectively.

On to `S=c1[nH]nc(Cn2c3ccccc3c3ccncc32)o1`, for which the growth was 96% with T-47D breast; 105% in the test on BT-549 breast; 102% in the test on MDA-MB-435 melanoma; 104% in the test with SW-620 colon; 109% in the test on MCF7 breast; 102% in the test on HCT-116 colon. Moreover, the results for the growth with HCC-2998 colon and in the test with KM12 colon were 106% and 102%, respectively.

Consider `Cc1cn([C@]2(CF)O[C@H](CO)C2C)c(=O)[nH]c1=O` (some centres not stated), for which the growth in the test with T-47D breast is 119%; with BT-549 breast, 110%; in the test on MDA-MB-435 melanoma, 133%; in the test on SW-620 colon, 98.6%; with MCF7 breast it was 120%; in the test with HCT-116 colon, 100%. The growth in the test on HCC-2998 colon is 121%; with KM12 colon it was 110%.

Consider `COc1cc(/C=C/C(=O)c2c(C)[n+]([O-])c3ccccc3[n+]2[O-])ccc1O`, for which the growth with T-47D breast was 111%; in the test with BT-549 breast, 89.5%; in the test with MDA-MB-435 melanoma, 78.6%; in the test with SW-620 colon, 92.9%; with MCF7 breast, 93%; in the test on HCT-116 colon, 91.2%. Also, the figures for the growth in the test with HCC-2998 colon and with KM12 colon were 116% and 108%, respectively.

Consider `NC(=O)C1=C[C@H]2[C@H]3C=C[C@@]2(O)C(=O)O[C@@H]3O1`, for which the growth is 38.2% in the test with T-47D breast; 64.2% in the test with BT-549 breast; 36.9% with MDA-MB-435 melanoma; 40.3% in the test on SW-620 colon; 21.6% with MCF7 breast; 18.4% with HCT-116 colon. Further, the results for the growth in the test with HCC-2998 colon and in the test with KM12 colon were 91.6% and 84.9%, respectively.

Regarding `OCCOCC(F)(F)F`, the growth with T-47D breast is 104%; in the test on BT-549 breast, 97.7%; in the test on MDA-MB-435 melanoma, 94.4%; with SW-620 colon it was 100%; in the test with MCF7 breast, 105%; in the test on HCT-116 colon, 106%. Also, the growth was 104% with HCC-2998 colon and 113% in the test with KM12 colon.

As for `CCOc1ccc(-n2c(-c3cc(OC)c(OC)c(OC)c3)nnc2-c2ccc(OC)cc2N)cc1`, the growth with T-47D breast was 43.4%; with BT-549 breast, 84%; in the test with MDA-MB-435 melanoma, 81.3%; in the test with SW-620 colon it was 67.2%; in the test with MCF7 breast, 40.6%; with HCT-116 colon, 63.7%. The growth in the test on HCC-2998 colon was 82.4%; with KM12 colon it was 37.8%.

As for `OCc1cnccc1NC12CC3CC(CC(C3)C1)C2`, the growth is 89.4% in the test with T-47D breast; 110% in the test with BT-549 breast; 105% with MDA-MB-435 melanoma; 103% with SW-620 colon; 101% in the test on MCF7 breast; 99.6% with HCT-116 colon. The growth is 105% with HCC-2998 colon and 103% with KM12 colon.

For `CCn1c(SCC(=O)c2ccc(Br)cc2)nnc1-c1cc2c([nH]c3ccccc32)c(-c2cccc(O)c2)n1`, the growth in the test on T-47D breast was 29.4%; in the test on BT-549 breast, 71.9%; in the test with MDA-MB-435 melanoma it was 31.3%; in the test on SW-620 colon, 94.1%; with MCF7 breast, 40.5%; in the test on HCT-116 colon, 70.1%. Moreover, the results for the growth in the test on HCC-2998 colon and with KM12 colon were 98.4% and 66.5%, respectively.

Regarding `O=C(NCCNc1nccc(-c2c(-c3cccc(O)c3)nc3sccn23)n1)Nc1cc(C(F)(F)F)cc(C(F)(F)F)c1`, the growth with T-47D breast is 72%; in the test on BT-549 breast, 87.6%; in the test on MDA-MB-435 melanoma, 9.9% (active); with SW-620 colon, 73.5%; in the test with MCF7 breast, 67.5%; with HCT-116 colon it was 66.3%. For the same compound, the growth is 65.5% in the test with HCC-2998 colon and 43.1% in the test on KM12 colon.

Values taken from PubChem BioAssay (NCI).
